Test results: PubChem BioAssay (EPA / NIEHS)
Several values for one entry are separate records, joined by “and”; a condition that tells them apart may be missing. Equal entries are not always repeated. Results filed as inconclusive are left out. Activity calls are given as the source filed them. Rule for the calls: active = hit-call score of the fitted dose curve at least 0.9, where 1 is the maximum; inconclusive = response in the unintended direction; inactive = score below 0.9.

Assays:
[1] = TOX21_p53_BLA_p2_viability: Viability Assessment in the Tox21 HCT-116 p53 Agonism Beta-lactamase Assay, Phase 2 (AID 2283591);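 note: compound exposure lasted 16 h at 37 °C; actives lower the ATP signal meaning cytotoxicity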
In short: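 HCT116 p53-bla cells, 4000/well, dosed after 5 h plating (217-fold dilution of DMSO stocks) and incubated 16 h at 37C. Viability taken as cellular ATP by CellTiter-Glo luminescence after 30 min RT; signal loss marks cytotoxicity.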

[2] = target: Cellular tumor antigen p53 (Homo sapiens) (UniProt P04637); test: TOX21_p53_BLA_p2_ratio: Tox21 HCT-116 p53 Agonism Beta-lactamase Assay, Ratio, Phase 2 (AID 2283592)
In short: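 Gain-of-signal p53 agonism was scored from the beta-lactamase FRET ratio (460/530 nm, 405 nm excitation) in HCT116 cells treated 16 h at 37C, 5% CO2, with DMSO serving as negative control and baseline.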

[3] = target: Cellular tumor antigen p53 (Homo sapiens) (UniProt P04637); test: TOX21_p53_BLA_p3_ratio: Tox21 HCT-116 p53 Agonism Beta-lactamase Assay, Ratio, Phase 3 (AID 2283596)
In short: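 HCT116 p53-bla cells (4000/well) given compound in DMSO (217-fold dilution) after 5 h, incubated 16 h at 37C. CCF4-AM substrate 2 h at room temperature; 460/530 nm emission ratio, gain fitted against DMSO.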

[4] = target: Cellular tumor antigen p53 (Homo sapiens) (UniProt P04637); test: TOX21_p53_BLA_p5_ratio: Tox21 HCT-116 p53 Agonism Beta-lactamase Assay, Ratio, Phase 5 (AID 2283599)
In short: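 HCT-116 p53-bla cells (4000/well) plated 5 h, dosed with compound (217-fold DMSO dilution) for 16 h at 37 C; CCF4-AM substrate 2 h at room temperature. Activity is the 460/530 nm emission ratio (405 nm excitation), fitted in gain-of-signal direction versus DMSO.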

[5] = target: Cellular tumor antigen p53 (Homo sapiens) (UniProt P04637); test: TOX21_p53_BLA_p4_ratio: Tox21 HCT-116 p53 Agonism Beta-lactamase Assay, Ratio, Phase 4 (AID 2283601)
In short: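 HCT-116 p53 beta-lactamase reporter cells (4000/well) preincubated 5 h, then compound (217-fold dilution of DMSO stock) for 16 h at 37C. CCF4-AM substrate added 2 h at room temperature; 460/530 nm emission ratio fitted upward versus DMSO.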

[6] = TOX21_p53_BLA_p3_viability: Viability Assessment in the Tox21 HCT-116 p53 Agonism Beta-lactamase Assay, Phase 3 (AID 2283593);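 note: cells exposed to compound for 16 h before reading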
In short: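 HCT116 cells, 4000/well, dosed 5 h after plating by pin transfer (217-fold dilution from DMSO stock) and incubated 16 h at 37C, 5% CO2. Viability read as ATP luminescence with CellTiter-Glo after 30 min at room temperature.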

[7] = TOX21_p53_BLA_p4_viability: Viability Assessment in the Tox21 HCT-116 p53 Agonism Beta-lactamase Assay, Phase 4 (AID 2283597);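 note: hits lower the luminescence signal meaning cytotoxicity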
In short: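 Following a 16 h exposure at 37C, the treated HCT116 wells were first read for the FRET ratio. They were then lysed with CellTiter-Glo, and ATP luminescence was recorded after 30 min at room temperature.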

[8] = TOX21_p53_BLA_p5_viability: Viability Assessment in the Tox21 HCT-116 p53 Agonism Beta-lactamase Assay, Phase 5 (AID 2283600)
In short: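 After the 460/530 nm beta-lactamase measurement, the wells received an ATP-detection luciferase reagent; signal was read 30 min later at RT. Compound treatment lasted 16 h on cells pre-incubated 5 h post-seeding.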

[9] = Tanguay_ZF_120hpf_MORT_legacy: (Legacy) Oregon State University Tanguay Lab 120 Hour Post-fertilization zebrafish Assay for Mortality (AID 2283633);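 note: fitted as increase in binary mortality versus DMSO negative control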
In short: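 Static waterborne exposure from 6 to 120 hpf at 28C of single dechorionated wild-type (5D) embryos per well, 0.64% DMSO final. Death recorded present/absent by brightfield at 24 and 120 hpf.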

Measured: AC50

Cellular tumor antigen p53 (Homo sapiens), sequence (P04637 whole entry, looked up): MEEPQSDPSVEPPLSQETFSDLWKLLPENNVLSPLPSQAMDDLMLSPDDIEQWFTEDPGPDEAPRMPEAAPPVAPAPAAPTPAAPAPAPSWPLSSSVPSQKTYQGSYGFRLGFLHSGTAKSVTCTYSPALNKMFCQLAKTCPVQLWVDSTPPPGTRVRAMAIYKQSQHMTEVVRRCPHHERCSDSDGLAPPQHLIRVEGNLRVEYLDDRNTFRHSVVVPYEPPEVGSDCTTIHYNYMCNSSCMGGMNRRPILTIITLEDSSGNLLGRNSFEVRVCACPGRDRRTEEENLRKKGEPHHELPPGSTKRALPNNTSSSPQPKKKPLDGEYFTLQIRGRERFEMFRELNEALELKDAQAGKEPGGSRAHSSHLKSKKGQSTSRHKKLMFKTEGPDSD

CC(C)C1(C)N=C(c2nc3ccccc3cc2C(=O)O)NC1=O (stereo not drawn)
inactive: [1] | [2] | [3] | [4] | [5]

CC1=C(C(=O)Nc2ccccc2)SCCO1
active: [9] 40.4 µM
inactive: all other assays above

N#Cc1cc(Br)c(O)c(Br)c1
inactive: [1] | [6]
active: [2] 40 µM and 56 µM | [3] 57.5 µM and 55.7 µM | [4] 57.3 µM and 72.4 µM | [5] 57.9 µM and 74.3 µM

COc1nc(C)nc(NC(=O)NS(=O)(=O)c2ccccc2Cl)n1
inactive: [1] | [2] | [3] | [8] | [5]

Cc1ccc(-c2c(Cl)nc(C#N)n2S(=O)(=O)N(C)C)cc1
inactive: [6] | [8]
active: [1] 68.9 µM | [2] 8.72 µM | [3] 12.1 µM | [4] 20.1 µM | [5] 17.3 µM | [9] 1.55 µM
